Here are results for 24 compounds from publication PMC4336329 (PLoS ONE, 2015).

Each structure is given as a SMILES string. In all, about 310,000 compounds went through this assay and about 14,000 (4.5%) showed an effect of 50% or more. Effects have a minus sign here. The entries come from a sample that favours strong results as a whole.
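Further: peak tail current of the secondary pulse compared with the same well before compound.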

human ether-à-go-go-related gene (hERG) potassium channel, sequence (Q12809 whole entry, looked up): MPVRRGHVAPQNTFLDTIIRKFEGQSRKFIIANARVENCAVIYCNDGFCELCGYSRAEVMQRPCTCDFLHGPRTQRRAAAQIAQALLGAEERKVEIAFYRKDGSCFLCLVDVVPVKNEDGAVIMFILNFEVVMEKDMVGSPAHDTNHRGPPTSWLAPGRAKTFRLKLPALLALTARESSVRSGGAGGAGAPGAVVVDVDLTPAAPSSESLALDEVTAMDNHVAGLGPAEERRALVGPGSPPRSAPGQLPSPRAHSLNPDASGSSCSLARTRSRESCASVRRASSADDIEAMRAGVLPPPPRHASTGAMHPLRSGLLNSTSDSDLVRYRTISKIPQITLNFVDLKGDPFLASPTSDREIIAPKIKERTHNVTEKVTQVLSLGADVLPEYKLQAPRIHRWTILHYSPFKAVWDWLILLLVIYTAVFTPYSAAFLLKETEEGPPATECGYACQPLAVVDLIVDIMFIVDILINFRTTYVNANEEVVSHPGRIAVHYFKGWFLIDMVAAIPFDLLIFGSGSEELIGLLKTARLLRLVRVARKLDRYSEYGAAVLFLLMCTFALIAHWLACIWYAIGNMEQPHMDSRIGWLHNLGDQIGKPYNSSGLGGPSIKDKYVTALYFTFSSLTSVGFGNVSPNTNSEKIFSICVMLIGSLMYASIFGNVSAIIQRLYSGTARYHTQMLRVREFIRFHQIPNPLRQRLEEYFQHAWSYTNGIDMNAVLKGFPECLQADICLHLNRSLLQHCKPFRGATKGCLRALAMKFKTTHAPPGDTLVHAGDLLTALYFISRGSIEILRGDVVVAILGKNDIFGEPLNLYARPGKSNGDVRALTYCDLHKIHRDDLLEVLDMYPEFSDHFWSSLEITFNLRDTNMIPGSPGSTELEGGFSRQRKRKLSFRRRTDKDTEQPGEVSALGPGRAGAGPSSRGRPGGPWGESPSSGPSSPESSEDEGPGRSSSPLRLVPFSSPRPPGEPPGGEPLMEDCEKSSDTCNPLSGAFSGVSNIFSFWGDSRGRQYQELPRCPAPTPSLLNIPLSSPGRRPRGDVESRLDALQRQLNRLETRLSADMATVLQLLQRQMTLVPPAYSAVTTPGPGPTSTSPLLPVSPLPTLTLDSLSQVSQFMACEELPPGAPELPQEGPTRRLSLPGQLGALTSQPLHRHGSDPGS

This experiment addresses human ether-à-go-go-related gene (hERG) potassium channel (human, UniProt Q12809). Briefly: primary screen, population patch clamp on CHO cells stably expressing hERG; higher = less effect of the substance.
Regarding `COc1ccc(OCCOC(=O)C(C)NS(=O)(=O)c2ccc(NC(C)=O)cc2)cc1` (stereo not drawn), the “hERG current change (%, negative = inhibition) at 10uM” value is -7.73%. Turning to `Cc1ccc(OCCNC(=O)CNC(=O)c2ccc(C)cc2)cc1`, the “hERG current change (%, negative = inhibition) at 10uM” value is on record as 9.37%.

For the compound `Cc1ccc(S(=O)(=O)c2ncccc2N)cc1`, the “hERG current change (%, negative = inhibition) at 10uM” value came out at 12.4%. Under `CC#CC(=O)NC1CCCN(C2Cc3ccccc3C2)C1` (stereo not drawn) stands -18.7%; under `Cc1ccc(C(=O)NCc2ccc3c(c2)OCO3)cc1S(=O)(=O)N1CCCCC1`, -26.4%. As for `C[C@]1(C(=O)NCCCNc2ncc(C(F)(F)F)cc2Cl)C=C[C@@H](Cc2ccccc2)N1C(=O)c1ccccc1`, the “hERG current change (%, negative = inhibition) at 10uM” value is on record as 7.01%. For `c1ccc(-c2nnc(OCC3CCCO3)c3ccccc23)cc1` (stereo not drawn), the “hERG current change (%, negative = inhibition) at 10uM” value is reported as -10.8%. As for `CC(=O)c1ccc2c(c1)C1C=CCC1C(c1ccncc1)N2` (stereo not drawn), the figure is -21%.

`CCCN1C2CCCC1CC(NC(=O)c1cccc(Cl)c1)C2` (stereo not drawn): the “hERG current change (%, negative = inhibition) at 10uM” value came out at -38.9%. As for `CCN1CCN(CC(O)COCCOc2ccc(Br)cc2)CC1.Cl` (stereo not drawn), the figure is -12.3%. Under `Cc1ccc(C2C(C#N)=C(N)OC3=C2C(=O)CC(C)(C)C3)s1` (stereo not drawn) stands -4.59%. As for `CCCCCCC1C(C#N)=C(N)OC2=C1C(=O)CC(C)(C)C2` (stereo not drawn), the figure is -0.43%; as for `O=C(Nc1ccnn1C1CCN(C/C=C/c2ccc(F)cc2)CC1)C1CCCC1`, -76.2%.

Regarding `Cc1ccc(-c2nnc(NCc3nc4ccccc4[nH]3)c3ccccc23)cc1S(=O)(=O)N1CCCCC1.Cl`, the “hERG current change (%, negative = inhibition) at 10uM” value is given as -7.08%. As for `Cc1cccc(C(=O)N=c2c(C#N)cc3c(=O)n4cccc(C)c4nc3n2Cc2ccco2)c1`, the “hERG current change (%, negative = inhibition) at 10uM” value is -65%. Under `CCOc1ccc(C(N)=O)cc1OC` stands 6.13%.

As to `CCn1c(SCC(=O)Nc2ccc(F)cc2)nnc1-c1cnccn1`, the “hERG current change (%, negative = inhibition) at 10uM” value is on record as -56.8%. Under `N#CCn1nnc(-c2ccc3c(c2)OCO3)n1` stands -4.09%.

`Fc1ccc(-c2csc3ncnc(N4CCN(c5ccccc5)CC4)c23)cc1`: the “hERG current change (%, negative = inhibition) at 10uM” value is on record as 16.2%.

Take `CC(C)N1CCN(Cc2cc(F)ccc2-n2cccn2)CC1CCO` (stereo not drawn): the “hERG current change (%, negative = inhibition) at 10uM” value was 11.2%. Under `CCc1cc2c(N3CCN(C(=O)c4ccco4)CC3)ncnc2s1` stands -77.7%; under `Cc1ccccc1OCC(=O)NNC(=O)CN1C(=O)c2ccccc2C1=O`, -9.07%.

With `Cc1ccc(NC(=O)c2nnn(-c3ccc4c(c3)OCCO4)c2N)cc1`, the “hERG current change (%, negative = inhibition) at 10uM” value is recorded as 9.9%.

On to `O=C(CCC(F)(F)F)N1CCC(CO)(CCc2ccccc2)CC1`, for which the “hERG current change (%, negative = inhibition) at 10uM” value is -12%.
